# This is a sample that favours compounds with a hit; in the whole collection about 2.6% have one here.
# Gli-Sufu block = Gli-Sufu pathway antagonism. Sufu-KO-LIGHT fibroblasts, Gli luciferase reporter luminescence. inhibition, % at 5 µM. actives 0.74% (n = 340,000);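 active = inhibition above about 55%, limit read from the data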
# H9c2 TAG inh = triacylglycerol accumulation inhibition; H9c2 cells, Nile Red lipid (TAG) fluorescence; cells loaded with 200 µM oleic acid; AID 651582; actives 0.66% (n = 230,000); inhibition, % at 12.5 µM;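 active = pattern-corrected inhibition of lipid staining of at least 50% with the nuclear-stain viability signal not falling by more than 50%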
# 697 NFkB inh = lowers PMA/ionomycin-induced NF-kB signal in 697 B cells; 697 B-cell NF-kB luciferase reporter, 16 h; inhibition, % at 4 µM; actives 0.33% (n = 330,000); AID 435022; in the data active = inhibition above about 35%
# NR2F2 inh = NR2F2 (human) inhibition, primary screen | P24468 | HEK293T NGFI-A luciferase reporter, luminescence | inhibition, % at 8.6 µM | actives 0.7% (n = 370,000) | AID 686940;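 active = inhibition above a per-plate cutoff, mean inhibition of test wells between control levels plus 3 SD, cut at about 38% in these data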;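 also: cells cotransfected with COUP-TFII expression vector driving the NGFI-A reporter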
# Target sequence (P24468 whole entry, looked up): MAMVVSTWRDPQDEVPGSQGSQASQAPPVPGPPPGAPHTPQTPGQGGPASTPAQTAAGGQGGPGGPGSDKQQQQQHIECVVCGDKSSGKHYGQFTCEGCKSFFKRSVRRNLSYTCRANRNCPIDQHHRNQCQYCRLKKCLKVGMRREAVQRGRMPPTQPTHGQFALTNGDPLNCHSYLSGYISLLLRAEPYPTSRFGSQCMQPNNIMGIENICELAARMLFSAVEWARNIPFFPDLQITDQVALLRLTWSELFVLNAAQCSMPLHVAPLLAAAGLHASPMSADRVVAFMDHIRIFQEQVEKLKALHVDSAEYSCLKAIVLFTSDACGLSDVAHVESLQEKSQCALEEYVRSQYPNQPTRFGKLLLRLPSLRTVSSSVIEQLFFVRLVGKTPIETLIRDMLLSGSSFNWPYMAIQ
# Cardio protect = modulators protecting cardiomyocytes from myocardial damage; H9c2 cardiomyocytes, H2O2 injury protection, ATPLite, 2 h; protection from H2O2 cell death, % at 20 µM; actives 0.63% (n = 360,000); AID 588492;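 active = compounds giving at least 50% protection of heart cells from peroxide-induced death in the single-dose screen, raw or plate-pattern-corrected value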
# Jurkat NFkB inh = inhibitors of the PMA/ionomycin-induced NF-kB reporter in Jurkat cells; PMA/ionomycin-induced NF-kB luciferase reporter, luminescence; inhibition, % at 4 µM; actives 0.53% (n = 330,000); AID 435003; in the data active = inhibition above about 50%
# Gli-Sufu confirm = confirmation of Gli-SUFU pathway antagonists. shares compounds with Gli-Sufu block. Sufu-KO-LIGHT cells, Gli luciferase reporter, luminescence. inhibition, % at 5 µM. actives 40% (n = 2,500). AID 602428;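 active = mean inhibition at 5 µM reaching about 45%, limit read from the data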
# Gli cytotox = cytotoxic in Gli-SUFU antagonist counter-screen; AID 651994; shares compounds with Gli-Sufu block; Sufu-KO-LIGHT cells cytotoxicity, ATP luminescence; actives 32% (n = 2,500); cytotoxicity, % at 5 µM;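 active = mean cytotoxicity at 5 µM above about 25%, limit read from the data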;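 also: cells exposed to compound overnight for roughly 16 to 18 hours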
# Wnt3a cs = inhibits Wnt3a reporter, counter-screen for Gli-SUFU antagonists; shares compounds with Gli-Sufu block; Wnt-LIGHT cells, Wnt3a-driven luciferase reporter, luminescence; inhibition, % at 6.25 µM; actives 20% (n = 2,500);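 active = mean inhibition above about 25%, limit read from the data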
# VP16 Luc counter = counter-screen for COUP-TFII antagonists: inhibitors of VP16 | shares compounds with NR2F2 inh | HEK293 Gal4-VP16 luciferase reporter, luminescence | inhibition, % at 8.5 µM | actives 25% (n = 2,500) | AID 687007; in the data active = inhibition above about 13%
# COUP-TFII conf = COUP-TFII (NR2F2) inhibition, confirmation assay | shares compounds with NR2F2 inh | actives 45% (n = 2,500) | inhibition, % at 8.5 µM | HEK293 NGFI-A luciferase reporter, luminescence;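 active = mean inhibition over three repeats above a set limit taken from the earlier primary screen, cut at about 38% in these data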
# Numbers stand for hits; - = inactive; . = no result given.
SMILES,Gli-Sufu block,H9c2 TAG inh,697 NFkB inh,NR2F2 inh,Cardio protect,Jurkat NFkB inh,Gli-Sufu confirm,Gli cytotox,Wnt3a cs,VP16 Luc counter,COUP-TFII conf
Cn1c(=O)c2[nH]c(CCCCCCCCc3nc4ccccc4[nH]3)nc2n(C)c1=O,57,-,.,69,-,.,66,28,-,-,58
O=C(Nc1cc(Sc2ccccn2)cc([N+](=O)[O-])c1)c1ccc(Cl)cc1,-,-,-,-,-,-,-,-,-,.,.
CCOCC(=O)Nc1cc([N+](=O)[O-])ccc1C,91,.,-,-,-,-,-,-,-,.,.
CC(C)(C)c1ccc(C(O)c2ncc(-c3ccccc3)[nH]2)cc1 (stereo not drawn),.,-,.,-,-,.,.,.,.,.,.
COC(=O)[C@]12C[C@H](CC(=O)NCc3ccc(OC)c(OC)c3)C(=O)N(CCC3=CCCCC3)C1=C[C@H](C(C)(C)C)O[C@@H]2C,.,.,.,-,.,.,.,.,.,.,.
CN(Cc1ccc(OC(F)F)cc1)C(=O)c1cccc(S(=O)(=O)N2CCN(Cc3ccccc3)CC2)c1,58,-,.,55,-,.,58,-,-,-,42
S=C(Nc1ccccc1)Nc1ccc(OCc2ccc(Cl)cc2Cl)cc1,58,-,-,76,-,-,68,29,103,70,71
Cc1cc(C)c(NC(=O)CNC(=O)COC(=O)C2=COCCO2)c(C)c1,-,-,-,-,-,-,-,-,-,.,.
O=C(CSc1nc2sc3c(c2c(=O)n1-c1ccccc1)CCCC3)NCc1ccco1,64.0,-,-,-,-,-,-,-,-,.,.
Cc1ccc(S(=O)(=O)NCc2ccncc2)cc1,71,-,-,57,-,-,57,33,-,-,40
CC(=O)n1cc(N(C(=O)CCl)c2ccc([N+](=O)[O-])cc2)c2ccccc21,-,-,-,-,-,-,.,.,.,.,.
C=CCN1C(=O)[C@@H](CC(=O)NCc2ccc(C)o2)[C@]2(C(=O)OC)CCCCC=C12,.,.,.,-,.,.,.,.,.,.,.
CN(CCOc1ccc(Cl)cc1)C(=O)c1cccc(S(=O)(=O)N2CCN(c3ccccc3)CC2)c1,-,-,.,59,-,.,58,34,-,-,44
CC(=O)N1CCN(c2ccc(N3CCN(C(C)=O)[C@@H](C)C3)c(C)c2)[C@@H](C)C1,.,.,.,-,.,.,.,.,.,.,.
COC(=O)[C@]12C[C@H](CC(=O)NCc3cccs3)C(=O)N(Cc3cccc4ccccc34)C1=C[C@H](C(C)C)O[C@@H]2C1CC1,.,.,.,-,.,.,.,.,.,.,.
COc1ccc(C=C2C(=O)c3ccccc3C2=O)cc1O,-,-,-,-,-,-,.,.,.,.,.
O=C(COC(=O)c1ccc(Sc2ncn[nH]2)c([N+](=O)[O-])c1)Nc1cccc(Cl)c1F,.,.,.,-,.,.,.,.,.,.,.
CCCCNC[C@@]12CO[C@H](c3ccc(Cl)cc3)N1[C@@H](c1ccc(Cl)cc1)SC2,.,.,.,-,.,.,.,.,.,.,.
Cc1cccc(CSC(Nc2ccc(F)cc2)=C(C#N)C#N)c1,56,.,-,-,-,-,62,-,52,.,.
O=C(c1cccc(F)c1F)N1CCCC(c2nc(-c3cccs3)no2)C1 (stereo not drawn),.,.,.,-,.,.,.,.,.,.,.
S=C(NCCc1ccccc1)Nc1cccc2cnccc12,-,-,-,67,-,-,58,-,34,-,61
CC(C)c1ccc(-c2nc3ccccc3s2)cc1,64,-,-,89,-,-,82,73,106,68,98
CC1(C)Cc2nc3sc4c(=O)n(CC(N)=O)cnc4c3cc2CO1,-,-,-,-,-,-,.,.,.,.,.
CC(=O)N(C)c1cccc(-c2ccc3nnc(C)n3n2)c1,56,.,-,-,-,-,-,-,-,.,.
Cc1nc2ccccc2n1Cc1ccc(Br)cc1,62,-,-,58,-,-,59,28,-,-,50
SMILES,Gli-Sufu block,H9c2 TAG inh,697 NFkB inh,NR2F2 inh,Cardio protect,Jurkat NFkB inh,Gli-Sufu confirm,Gli cytotox,Wnt3a cs,VP16 Luc counter,COUP-TFII conf
COc1ccc(-n2c(COc3ccccc3)nnc2SCC(=O)Nc2ccc(OCc3ccccc3)cc2)cc1,.,.,.,-,.,.,.,.,.,.,.
CC(C)c1ccc(C(O)c2cnc(C(C)C)n2C)cc1 (stereo not drawn),95,-,-,-,-,-,-,-,-,.,.
Cc1nc(SCC(N)=O)[nH]c(=O)c1C,.,.,.,-,.,.,.,.,.,.,.
O=C(Nc1cc(Sc2ccccn2)cc([N+](=O)[O-])c1)c1cccc(Cl)c1,-,-,-,-,-,-,.,.,.,.,.
CC1CCC(C(C)C)C(OC(=O)Cn2c(-c3ccccc3)[n+](C)c3ccccc32)C1 (stereo not drawn),87,.,-,57,-,-,89,38,38,14,38
Cc1cc(N2CCCC2=O)cc(C)c1S(=O)(=O)NCCOc1ccc(C(C)(C)C)cc1,75,-,-,44,-,-,72,44,-,-,-
CC(C)(C)c1ccc(S(=O)(=O)NCC2CCCO2)cc1 (stereo not drawn),62,.,-,-,-,-,-,-,-,.,.
Cc1nc2ccc(NC(=O)c3ccc(F)cc3F)cc2c(=O)[nH]1,.,.,.,-,.,.,.,.,.,.,.
CCOc1ccc(/C=N/NC(=O)c2nnn(-c3nonc3N)c2-c2ccc(OCC)cc2)cc1,-,.,-,-,-,-,.,.,.,.,.
Cc1cc(N2CCN(C(=O)OC(C)(C)C)C[C@H]2C)ccc1N1CCS(=O)(=O)CC1,.,.,.,-,.,.,.,.,.,.,.
COC(=O)c1cc(-c2cc(Cl)cc(Cl)c2)c(=O)n2c1CCC2,.,.,.,-,.,.,.,.,.,.,.
COc1ccc(CCNC(=S)NC(=O)c2cc(OC)c(OC)c(OC)c2)cc1OC,-,-,-,-,-,-,-,-,-,.,.
CC(=O)Nc1ccc(SCC(=O)c2cc(C)n(-c3ccccc3)c2C)cc1,-,.,-,54,-,-,70,-,77,23,40
CCc1nc(C)cn1S(=O)(=O)c1cc(C)c(OC)c(C)c1C,60,.,-,49,-,-,52,30,55,-,40
CC(=O)N1c2ccc(S(=O)(=O)N3CCC(C(=O)N4CCN(c5ccc(Cl)cc5)CC4)CC3)cc2CC1C (stereo not drawn),76,.,-,44,-,-,74,35,-,-,-
Clc1ccc(-c2nnc(CSc3nnc(-c4cccs4)n3Cc3ccccc3)o2)cc1,68,.,-,51,-,-,66,32,-,-,47
Cc1cc(C(=O)CSc2nc(N)cc(=O)[nH]2)c(C)n1-c1ccc(OC(F)F)cc1,68,-,-,53,-,-,65,38,-,-,54

# Bioassay records as filed in PubChem BioAssay.
